# According to PubChem BioAssay AID651598 (Sanford-Burnham Center for Chemical Genomics, 2012):
# “And” between values parts separate entries of the source, which are not always exact repeats. Equal values may be shown once.
# Biological target: Apelin receptor (Homo sapiens) (UniProt P35414)
# Assay: apelin receptor (APJ) antagonists, SAR follow-up, counter-screen for CXCR6 antagonist project, cell-based, beta-arrestin, DiscoveRx, panel, CHO-K1 (AID 651598)
# Conditions: CHO-K1 PathHunter beta-arrestin luminescence, antagonist mode; run 4, at 80 µM (top of the series)
# Sequence of Apelin receptor (Homo sapiens) (P35414 whole entry, looked up): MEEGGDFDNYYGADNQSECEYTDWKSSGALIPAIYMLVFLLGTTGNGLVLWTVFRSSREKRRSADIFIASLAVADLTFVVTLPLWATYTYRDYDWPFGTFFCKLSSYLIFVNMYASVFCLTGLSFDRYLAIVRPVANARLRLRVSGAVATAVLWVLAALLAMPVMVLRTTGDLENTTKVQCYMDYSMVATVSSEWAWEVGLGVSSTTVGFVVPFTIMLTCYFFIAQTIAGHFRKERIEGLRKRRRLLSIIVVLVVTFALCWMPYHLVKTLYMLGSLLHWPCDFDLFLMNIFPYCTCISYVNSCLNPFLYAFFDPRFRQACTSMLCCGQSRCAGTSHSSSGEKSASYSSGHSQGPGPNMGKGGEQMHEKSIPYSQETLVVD
row,SMILES,inhibition
1,COc1cc(C(=O)NC2CC3CCCC(C2)N3CC(=O)Nc2ccccc2)cc(OC)c1OC (stereo not drawn),17% and 11.6% and 7.8%
2,COc1cc(C(=O)NC2CC3CCC(C2)N3CC(=O)Nc2ccccc2)cc(OC)c1OC (stereo not drawn),-13.5% and 16.7%
3,COc1cc(C(=O)NC2CCN(CC(=O)Nc3ccccc3)CC2)cc(OC)c1OC,-1.54%
